The text below walks through data of PubChem BioAssay (Tox21).

Values joined by “and” are separate entries in the source; they are usually repeats but may differ in a detail not shown here. Identical values can stand only once. Unmarked numbers belong to inactive results. Results filed as inconclusive are left out. Active and inactive are the calls of the source. Unless noted, the call rests on the fitted dose curve; in most records, active means well fitted curve in the direction sought with a large enough effect in the repeat runs; inconclusive means weak or mixed curves; inactive means no such curve, though single readings can be large; an effect the other way counts as inactive or inconclusive.

A short description of test [1]: qHTS assay for small molecules that induce genotoxicity in human embryonic kidney cells expressing luciferase-tagged ATAD5 (AID 651632). Further: nearly all actives have a fitted effect of over 15% in size. As to conditions: HEK293T ATAD5-luciferase induction, 16 h; series mostly up to 83.3 µM. Put shortly:
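Test compounds were delivered by pin tool onto HEK293T reporter cells (2,000/well) expressing ATAD5 fused to luciferase. After 16 hr at 37C, 5% CO2, Amplite was added for 30 min at room temperature and luminescence was measured.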

A short description of test [2]: qHTS assay for small molecules that induce genotoxicity in human embryonic kidney cells expressing luciferase-tagged ATAD5 - cell viability (AID 651634; calls by dose curve; further: nearly all actives have a fitted effect of over 25% in size; further: potency means the concentration at half of the fitted maximal effect). As to conditions: HEK293T ATAD5-luc cells viability, CellTiter-Fluor, 15.5 h; series mostly up to 83.3 µM. Put shortly:
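Quantitative high-throughput format. HEK293T cells expressing ATAD5 fused to luciferase were plated at 2,000 cells/well and treated 15.5 hr with compound versus DMSO. Viability was determined by fluorescent live-cell protease substrate, 30 min at 37C.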

Test [3] can be described thus: qHTS assay for small molecule disruptors of the mitochondrial membrane potential - cell viability (AID 720634; calls by dose curve; further: nearly all actives have a fitted effect of over 20% in size; further: potency means the concentration at half of the fitted maximal effect). The settings on record: HepG2 viability, ATP luminescence (CellTiter-Glo), 1 h; series mostly up to 83.2 µM. Put shortly: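 Same-well counter-screen: following the MMP dye addition, CellTiter-Glo was added to 1 hr compound-treated HepG2 cells and luminescence read after 30 min at room temperature.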

Test [4] in a line: qHTS assay for small molecule disruptors of the mitochondrial membrane potential (AID 720635). Further: potency means the concentration at half of the fitted maximal effect. As to conditions: HepG2 mitochondrial membrane potential, Mito-MPS dye ratio; series mostly up to 83.2 µM. Put shortly: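 Mitochondrial membrane potential tracked with Mito-MPS dye, red aggregates (ex 540/em 590 nm) against green monomers (ex 490/em 535 nm). Compound treatment 1 hr at 37C, dye 30 min in HepG2.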

A short description of test [5]: qHTS assay to test for compound auto fluorescence at 590 nm (red) in HepG2 cells (AID 720674). The settings on record: HepG2 autofluorescence, red 540/590 nm, 1 h; series mostly up to 91.3 µM. In short, it runs like this: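 Red autofluorescence (Ex/Em 540/590 nm, Rose Bengal sodium equivalents) was measured in HepG2 cells, 2,000 per well in MEM plus 10% FBS, plated overnight at 37 C. Readings were taken 1 hr after adding 23 nL compound or DMSO, at 37 C and 5% CO2.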

Test [6] can be described thus: qHTS assay to test for compound auto fluorescence at 535 nm (green) in HepG2 cells (AID 720675). As to conditions: green autofluorescence 485/535 nm, 1 h; series mostly up to 91.3 µM.
Test [7] is described as follows: qHTS assay to test for compound auto fluorescence at 460 nm (blue) in HEK293 cells (AID 720678). Further: potency means the concentration at half of the fitted maximal effect. As to conditions: blue autofluorescence 405/460 nm; series mostly up to 91.3 µM. Put shortly:
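Measured: blue fluorescence (Ex 405/Em 460 nm) of compound-treated HEK293 cells, incubated overnight at 37C with 5% CO2 and scaled to triamterene equivalents.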

The nature of test [8]: qHTS assay to test for compound auto fluorescence at 590 nm (red) in HEK293 cells (AID 720679). As to conditions: red autofluorescence 540/590 nm; series mostly up to 91.3 µM. Put shortly: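 Using HEK293 cells at 2,000 per well, the screen added 23 nL of each compound after cell attachment and incubated overnight (37C, 5% CO2). The plate reader then captured red-label fluorescence, Ex/Em 540/590nm.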

Test [9] can be described thus: qHTS assay for small molecule agonists of the p53 signaling pathway - cell viability (AID 651633; calls by dose curve; further: nearly all actives have a fitted effect of over 30% in size; further: potency means the concentration at half of the fitted maximal effect). The settings on record: p53RE-bla HCT-116 viability, ATP luminescence, 16 h; series mostly up to 83.3 µM. Put shortly:
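Viability counter-read: CellTiter-Glo luminescence (30 min, room temperature) in the same p53RE-bla plates. These plates had been exposed to compounds for 16 h at 37 C.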
On the % scale 0 is the no-effect control and ±100 the full control effect; tags describe the fitted curve by direction and shape or compound fluorescence and quenching.

For `CCCCCCCCCCCCCCCC[N+](C)(C)CCN(Cc1ccc(OC)cc1)c1ncccn1`, the Potency result in test [1], in test [2] and in test [3] was “inactive” each time. For the same compound, the Potency in test [4] was 11.4 µM (active). For the same compound, in test [5], the fluorescence, relative to Rose Bengal is 0.0174% [at 18.6 µM]. Besides, in test [6], the fluorescence, % of fluorescein control is -0.0711% [at 18.6 µM]. Also, the fluorescence, % of triamterene in test [7] is 0.0413% [at 18.6 µM]. In addition, the fluorescence, % of fluorescent control in test [8] is -0.0306% [at 18.6 µM].

For the compound `CCN(CCC#N)c1ccc(N=Nc2c(Cl)cc([N+](=O)[O-])cc2Cl)cc1`, the Potency result in test [1], in test [5], in [6], in test [7] and in test [8] was “inactive” in each case. For the same compound, the Potency in test [3] is 19.3 µM (active).

Regarding `OCCN(CCO)c1nc(N2CCCCC2)c2nc(N(CCO)CCO)nc(N3CCCCC3)c2n1`, the Potency entry in test [1], in [3], in test [5], in test [6] and in [8] was “inactive” each time. For the same compound, the Potency in [7] is 12.6 µM [fluorescent] (active).

For the compound `O=[N+]([O-])c1cc(Cl)c(Cl)c(Cl)c1Cl`, the Potency result in [9], in test [2], in test [3], in test [5], in test [6] and in test [7] was “inactive” throughout. In addition, the Potency result in [8] is “inactive”.

As for `CN(C/C=C/C#CC(C)(C)C)Cc1cccc2ccccc12`, the Potency result in [1], in test [2], in test [3], in test [4], in [5] and in test [6] was “inactive” in each case. For the same compound, the Potency result in test [7] and in test [8] was “inactive” in each case.

For the compound `CC/C(=C(\c1ccc(O)cc1)c1ccc(OCCN(C)C)cc1)c1ccccc1`, the Potency result in test [1], in [5], in [6], in test [7] and in [8] was “inactive” throughout. The Potency in test [2] is 61.3 µM (active); in test [3], 68.7 µM (active); in test [4] it was 24.4 µM (active).

With `CN1CCC(Nc2ncc3ncnc(Nc4ccc(F)c(Cl)c4)c3n2)CC1`, the Potency result in test [9], in test [2], in test [3], in test [5], in test [6] and in test [8] was “inactive” each time.

`O=C(N/N=C/c1ccccc1O)c1ccncc1`: in test [9], the Potency is 3.76 µM (active). In addition, the Potency result in test [3], in test [5], in [6], in test [7] and in test [8] was “inactive” each time.

For `CCC(Cl)C(Cl)C(Cl)CC(Cl)C(Cl)C(C)Cl` (stereo not drawn), the Potency result in test [1], in [2], in test [3], in test [5], in test [6] and in [7] was “inactive” throughout. In test [8], the Potency entry was “inactive”. Moreover, the Potency in [4] is 24.3 µM (active).

As to `CSc1ccc2c(c1)C(N1CCN(C)CC1)Cc1ccccc1S2` (stereo not drawn), the Potency result in test [1], in test [3], in test [5], in test [6], in [7] and in [8] was “inactive” throughout.

Consider `Nc1ccc2cc(S(=O)(=O)O)cc(O)c2c1N=Nc1ccccc1C(F)(F)F`, for which the Potency result in [1], in test [3], in test [5], in test [6], in test [7] and in test [8] was “inactive” in each case.

Take `NNc1nc(-c2ccc([N+](=O)[O-])cc2)cs1`: the Potency result in [1], in [5], in [6], in test [7] and in test [8] was “inactive” throughout. In addition, the Potency in test [3] is 17.2 µM (active); in test [4], 1.37 µM (active).

Consider `CC1=C(/C=C/C(C)=C/C=C/C(C)=C/C=O)C(C)(C)CCC1`, for which the Potency in test [9] was 43 µM (active); in test [2], 60.8 µM (active); in test [4] it was 15.3 µM (active). Besides, the Potency entry in [5], in test [6], in test [7] and in test [8] was “inactive” in each case.

As to `CCN(Cc1cccnc1)C(=O)c1cccc(Cl)c1[C@]1(C)C(=O)N(Cc2ccc(OC)cc2OC)c2ccc(Cl)cc21`, the Potency entry in test [1], in test [3], in [5], in [6], in test [7] and in [8] was “inactive” throughout. For the same compound, the Potency in test [2] is 9.05 µM (active); in [4], 8.07 µM (active).

For the compound `Cc1ccc2oc(CN(Cc3ccccc3)C(=O)Nc3c(F)cc(F)cc3F)c(-c3ccc(Cl)cc3)c2c1`, the Potency result in test [1], in test [2], in test [5], in test [6], in test [7] and in test [8] was “inactive” each time. In addition, the Potency in test [4] is 18.7 µM (active).

As for `O=CC=C(c1ccccc1)c1ccccc1`, the Potency entry in [1], in test [2], in test [5], in test [6], in test [7] and in test [8] was “inactive” throughout. The Potency in test [4] was 30.9 µM (active).

Turning to `Nc1ccccc1O`, the Potency result in [1], in test [3], in test [5], in test [6], in [7] and in test [8] was “inactive” throughout. Besides, in test [4], the Potency was 60.3 µM (active).

As for `S=c1[nH]c2ccccc2s1`, the Potency result in test [9], in test [2], in [3], in [5], in test [6] and in test [7] was “inactive” throughout. Moreover, the Potency entry in [8] is “inactive”. Moreover, the Potency in [4] is 26.6 µM (active) and 27.3 µM (active).

For `NNc1nc(-c2ccccc2)cs1`, the Potency result in test [1], in test [3], in [5], in test [6], in test [7] and in test [8] was “inactive” throughout. Besides, the Potency in test [4] was 1.58 µM (active).

For `O=[N+]([O-])c1cc([N+](=O)[O-])c2ccc(S(=O)(=O)O)cc2c1O`, the Potency entry in test [9], in [3], in [4], in [5], in test [6] and in test [7] was “inactive” in each case. In addition, the Potency entry in [8] was “inactive”.

As to `Cc1cc(O)c2ccccc2c1O`, the Potency result in [1], in test [2], in [3], in test [5], in test [6] and in test [7] was “inactive” in each case. Further, the Potency result in test [8] was “inactive”.

Regarding `O=C(OCC1CO1)C1CCCCC1C(=O)OCC1CO1` (stereo not drawn), the Potency result in test [9], in [3], in test [4], in test [5], in test [6] and in test [7] was “inactive” each time. In addition, in [8], the Potency result is “inactive”.

For the compound `COc1cccc(N)c1`, the Potency entry in [9], in test [3], in test [5], in test [6], in test [7] and in test [8] was “inactive” each time. Besides, the Potency in test [2] is 13.8 µM (active).

Turning to `CC(C)(C)NC(=O)[C@@H]1C[C@@H]2CCCC[C@@H]2CN1C[C@@H](O)[C@H](Cc1ccccc1)NC(=O)[C@H](CC(N)=O)NC(=O)c1ccc2ccccc2n1`, the Potency entry in test [1], in [3], in test [5], in test [6], in [7] and in test [8] was “inactive” throughout. Moreover, the Potency in test [4] is 43.8 µM (active).
